# Source: PubChem BioAssay AID431 (Sanford-Burnham Center for Chemical Genomics, 2006)
# Out of some 63,000 compounds screened, about 1,100 (1.7%) were called active. This excerpt belongs to a sample that is enriched for actives. Entries with a potency or affinity are not part of this list. Values without a mark were called inactive.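 Rule for the calls: active = compounds whose percent cytotoxicity in the single-dose primary screen, scaled between solvent and toxic-drug controls, exceeds 50; inactive = the rest.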
# Experiment: cytotoxicity in KRAS-transformed pancreatic duct cells, primary screen, cell-based, fluorescence, HTS (AID 431);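 note: 0% = DMSO solvent wells and 100% = doxorubicin-treated wells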
# Conditions: HPDE-C7K KRASV12 cells, Alamar Blue viability, 48 h; at 10 µM; active compounds read high
row,Structure (SMILES),cytotoxicity
1,Cc1ccc2[nH]c3c(c2c1)CN(C(=O)CN1CCN(c2ccccc2F)CC1)CC3,22.5%
2,CN(C1CCCCC1)S(=O)(=O)c1ccc(NC(=O)C2CCCCC2C(=O)O)cc1 (stereo not drawn),-5.7%
3,COc1ccc(NC(=O)CS(=O)CC(=O)NCc2cccc(C(F)(F)F)c2)cc1 (stereo not drawn),1%
4,COc1ccc(C)cc1NC(=O)CN(c1ccccc1)S(C)(=O)=O,-2.4%
5,CC(C)(C)c1cc(CN2CCN(CCO)CC2)cc(C(C)(C)C)c1O,-4.4%
6,c1ccc(-c2oc3ncnc(NCCCN4CCOCC4)c3c2-c2ccccc2)cc1,59.8% (active)
7,Cc1nc(C)c(-c2csc(NCc3ccco3)n2)s1,-14.9%
8,Cc1cccn2c(=O)c3cc(C(=O)N4CCN(C(=O)c5ccco5)CC4)n(C)c3nc12,-8.8%
9,CCOC(=O)C1=C(C)NC(SCC(=O)Nc2nc(C)cs2)=C(C#N)C1c1cccs1 (stereo not drawn),92.7% (active)
10,O=C(Nc1ncc(Cc2ccccc2)s1)c1cccs1,4.6%
11,CCCCOc1ccc(-c2nnn(CC(=O)NCc3ccco3)n2)cc1,50.9% (active)
12,CC(=O)c1ccc(NC(=O)CSc2nnc(Cn3c(=O)sc4ccccc43)n2C)cc1,-1.4%
13,COc1ccc(OC)c(-c2cc(C(=O)N3CCCc4ccccc43)no2)c1,-6.9%
14,Cn1c(=O)c2c(nc(NCCCN3CCOCC3)n2Cc2ccc(Cl)cc2Cl)n(C)c1=O,0.9%
15,COc1ccc(S(=O)(=O)N(CC(=O)O)c2ccccc2)cc1,8.5%
16,COc1ccc(OC)c(NS(=O)(=O)c2ccc3c(c2)CCC(=O)N3)c1,3.2%
17,Cc1ccc(-c2csc3nnc(SCC(=O)Nc4nsc(-c5ccccc5)n4)n23)cc1,-0.3%
18,COc1cccc(-c2cnc(NCc3cc(Cl)ccc3O)n2C)c1,-7.2%
19,CCCCOc1ccc(-c2ncc(Cl)cn2)cc1,-15%
20,CCC(C)(C)n1nnnc1C(c1cc2ccc(C)cc2[nH]c1=O)N(Cc1cccnc1)Cc1ccco1 (stereo not drawn),14.1%
21,CCOc1ccc(-c2nn3c(-c4ccc(F)cc4)nnc3s2)cc1,9.9%
22,COc1ccc(-c2nc3ccccc3s2)cc1O,-3.4%
23,Cc1ccc(-c2nnn(CC(=O)N(c3ccccc3)C(C(=O)NC3CCCC3)c3ccco3)n2)o1 (stereo not drawn),-7.9%
24,COC(=O)c1ccc(CSc2nc3c(cnn3-c3ccc(C)c(C)c3)c(=O)[nH]2)o1,8%
25,O=C(COc1ccccc1)Nc1nnc(-c2ccccc2)o1,-10.7%

row,Structure (SMILES),cytotoxicity
1,C=CCN1C(c2ccccc2)=CS/C1=C(\C#N)c1nnc2n1CCCCC2,-0.6%
2,Cc1oc(-c2cccs2)nc1CS(=O)CC(=O)NCCCOC(C)C (stereo not drawn),-12.2%
3,O=C(C1CC1)N1CCc2cc(Br)cc(S(=O)(=O)NCCCN3CCCC3)c21,1.3%
4,Nc1c(C(=O)OCC2CCCO2)c2nc3ccccc3nc2n1C1CCCCC1 (stereo not drawn),-9.6%
5,CCC(=O)Nc1nnc(SCC(=O)Nc2ccc(F)cc2)s1,-4.3%
6,N#C/C(=C\c1ccc(O)c(O)c1)C(=O)NCCCc1ccccc1,54.7% (active)
7,CCc1ccc(-c2nc(CN3CCCC(C(=O)NCCc4ccc(OC)c(OC)c4)C3)c(C)o2)cc1 (stereo not drawn),5.5%
8,N#CC(C#N)=c1ccc2c(c1)N1C3=C(CCCC3)CC3CCCCC31N=2 (stereo not drawn),71.7% (active)
9,Nc1c(C(=O)NC2CCCC2)sc2nc(-c3cccs3)ccc12,12.2%
10,COc1cc(C2Nc3cccc4cccc(c34)N2)ccc1OC(C)=O,50.8% (active)
11,Cc1nc2cc(C(F)(F)F)ccc2n1C1CCN(CC(=O)N2CCOCC2)CC1,-14.7%
12,Cc1nc2c(-c3ccccc3)c(C)nn2c(C)c1CCC(=O)N1CCOCC1,-17%
13,C=Cn1c(N2CCOCC2)nc2c1c(=O)[nH]c(=O)n2C,-2.9%
14,CS(=O)(=O)c1ccc2nc(NC(=O)Cc3ccccc3)sc2c1,2.6%
15,CCOC(=O)c1[nH]c2ccc(OCC)cc2c1NC(=O)CN1CCN(c2ccccn2)CC1,0.9%
16,CCOC(=O)c1[nH]nc(C(=O)c2ccc(Br)cc2)c1O,5.4%
17,O=C1c2oc3ccc(F)cc3c(=O)c2C(c2ccncc2)N1CCN1CCOCC1 (stereo not drawn),-11.5%
18,O=c1c2c3nc4ccccc4nc3n(-c3cccc(F)c3)c2ncn1Cc1ccc2c(c1)OCO2,7.3%
19,CCOC(=O)N1CCN(c2nc(C)c3c(n2)CC(C)CC3=O)CC1 (stereo not drawn),-14.7%
20,CCOC(=O)c1sc(NC(=O)CSc2n[nH]c(-c3ccccc3)n2)c(C#N)c1C,-1.8%
21,O=C(NC1CCCCC1)C1CCN(S(=O)(=O)c2cccc3cccnc23)CC1,-12.2%
22,COCc1cc(CN2CCCC2)c(O)c2ncccc12,-4.6%
23,N=c1c(C(=O)NC2CCCC2)cc2c(=O)n3ccccc3nc2n1CCN1CCOCC1,-8.1%
24,CCc1ccc(OCc2nc(-c3ccccn3)no2)c(Br)c1,30.6%
25,CCOc1cc(NC(=O)c2ccccn2)c(OCC)cc1NC(=O)CC(C)C,9.9%

row,Structure (SMILES),cytotoxicity
1,Cn1c(=O)[nH]c(=O)c2c1nc(CN1CCN(c3cccc(Cl)c3)CC1)n2Cc1ccccc1Cl,2.2%
2,CCOc1ccccc1NC(=O)Cn1nnc(C(=O)Nc2ccc(C)cc2)c1N,5.2%
3,COC(=O)c1ccc(CSc2nc3c(cnn3-c3ccc(F)cc3)c(=O)[nH]2)o1,1.7%
4,CCC(C)(C)NC(=O)C(c1ccccc1F)N(Cc1ccco1)C(=O)Cn1nnc2ccccc21 (stereo not drawn),-4.3%
5,CCCN1Cc2cccc(C(=O)Nc3cc(OC)cc(OC)c3)c2C1=O,16.6%
6,CC(=O)N1CCc2c(sc(NC(=O)CN3C(=O)CCC3=O)c2C(N)=O)C1,0.3%
7,O=C(Nc1cc(C(F)(F)F)ccc1N1CCOCC1)c1ccco1,-2.4%
8,CCc1ccc(NC(=O)C2CC=CCC2C(=O)O)cc1 (stereo not drawn),-3.7%
9,CCOC(=O)Cn1nc(-c2ccc(Cl)cc2)cc1N,0.5%
10,CCCn1c(NCc2ccco2)nc2ccccc21,-3.7%
11,CCCC(c1nnnn1C(C)(C)CC)N(Cc1ccco1)Cc1cc2ccc(OC)cc2[nH]c1=O (stereo not drawn),55.7% (active)
12,O=C1CCCc2nc(N3CCN(c4ccccc4)CC3)ncc21,20.9%
13,COC(=O)c1sc(NC(=O)C2CCCO2)c(C(=O)OC)c1C (stereo not drawn),19.4%
14,Cn1cnnc1SCc1ccc(C#N)cc1,2.3%
15,CSc1nnc(-c2sc3cc(Cl)ccc3c2Cl)n1C,-20.3%
16,O=C(CN1C(=O)c2ccccc2C1=O)Nc1cccnc1,10.7%
17,Cc1ccc(Nc2cc(C)nn2-c2nc(C)cc(=O)[nH]2)cc1,101% (active)
18,Cn1nccc1C(=O)OCC(=O)Nc1nc(-c2ccccc2)cs1,-24.7%
19,Cc1ccc(-n2ncc3c(N4CCCC4)ncnc32)c(C)c1,1.2%
20,CCCOc1cccc(C(=O)Nc2cccc(NC(=O)c3ccco3)c2)c1,7.4%
21,CCOC(=O)C(Cc1ccccc1)NC(=O)CCc1c(C)nc2ncnn2c1C (stereo not drawn),-0.7%
22,O=C(CSc1nnc(Cc2ccccc2)o1)Nc1ccc(Br)cn1,-11.2%
23,CCn1c(=O)cc(OCC(=O)Nc2cc(C)ccn2)c2ccccc21,-3.3%
24,CCOc1ccc(N(CC(=O)NCc2cccs2)S(=O)(=O)c2c(C)noc2C)cc1,-1.7%
25,CN(C)CC(C(=O)c1ccccc1)c1ccccc1 (stereo not drawn),100% (active)

row,Structure (SMILES),cytotoxicity
1,Cc1ccc(C(=O)NCCCC(=O)O)o1,-5%
2,Cc1onc(-c2ccccc2)c1C(=O)Nc1ccccc1N1CCOCC1,4.2%
3,COc1ccccc1C1C=C(c2ccc(C)cc2)Nc2nnnn21 (stereo not drawn),-8.9%
4,COc1ccccc1-c1cc(C(F)(F)F)nc(N2CCCC2)n1,-16.5%
5,CCCOC(=O)C1=C(C)NC2=C(C(=O)C(C(=O)OC)C(C)C2)C1c1ccc(N(CC)CC)cc1 (stereo not drawn),-15.1%
6,Cc1ccc(NC(=O)c2ccco2)c(NC(=O)c2cccs2)c1,-4.8%
7,Nc1nnc(N2CCCCC2)s1,-11.2%
8,Cc1cc(C)c(C#N)c(N2CCCC(C(N)=O)C2)n1 (stereo not drawn),-4.9%
9,CCCn1c(=N)n(CC(O)COc2cccc(C)c2)c2ccccc21 (stereo not drawn),12.4%
10,CC(C)c1nc2sc3c(SCC(=O)NCc4ccco4)ncnc3c2c2c1CCC2,7.4%
11,Cc1cc(-c2ccccc2)nc(=O)[nH]1,-3%
12,O=S(=O)(Nc1ccc2c(c1)OCCO2)c1ccc2oc3ccccc3c2c1,73% (active)
13,O=C1c2ccncc2C(=O)N1C1CCCCC1,2.8%
14,Cc1noc(/C=C/NCc2cccnc2)c1S(=O)(=O)N(C)CC(=O)N1CCc2ccccc21,2.4%
15,Cn1c(-c2ccc(F)cc2)cnc1SCC(=O)N1CCCCC1,-5.4%
16,N#Cc1cccc2cnccc12,-3.3%
17,COc1cc(-c2nnc(-c3cccs3)o2)cc(OC)c1OC,-28.7%
18,Cc1ccc(C)c(OCC(=O)Nc2ccc3c(c2)OCO3)c1,-3.1%
19,Fc1cccc(Cl)c1Cn1nnc(-c2ccc3c(c2)OCO3)n1,-3.6%
20,Cn1c(NCCO)nc2c(c1=O)C1(CCCCC1)Cc1ccccc1-2,10.5%
21,CCc1cc2c(N3CCCCC3)ncnc2s1,-10.5%
22,CCCC(C(=O)NCc1ccco1)N(C(=O)CNS(=O)(=O)c1ccc(Cl)cc1)C1CCCC1 (stereo not drawn),2.5%
23,CCCCCOC(=O)c1[nH]c2c(c1C)C(=O)CC(c1ccco1)C2 (stereo not drawn),51.4% (active)
